Measurements: the supplement of paper PMC8728848
Only a selection was taken, and the strongest signals are over-represented in it overall.

Legend:
Test in all cases: glycan array binding signal (z-score within array); higher = stronger binding
Details in all cases: glycan notation: IUPAC condensed, linker removed
[1] = target: Gal(b1-4)GlcNAc(b1-3)[Fuc(a1-3)GlcNAc(b1-6)]Gal(b1-4)Glc
Procedure, shortened: (§1)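 Glycan array binding is given as a within-array Z-score, which can be read as non-binding when negative. The arrays, 3228 of them, came from the Consortium for Functional Glycomics database and were retained only where the protein sequence was available. Z-scores were averaged across arrays of the same protein sequence at different concentrations or buffers and across linkers.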

[2] = target: Gal3S(b1-4)Glc6S
Procedure, shortened: as §1

[3] = target: Gal3S6S(b1-4)GlcNAc6S
Procedure, shortened: as §1

[4] = target: Gal6S(b1-4)Glc6S
Procedure, shortened: as §1

[5] = target: GalNAc3S(b1-4)GlcNAc3S
Procedure, shortened: as §1

[6] = target: GlcA3S(b1-3)Gal(b1-4)GlcNAc(b1-2)Man
Procedure, shortened: as §1

[7] = target: GlcNAc(b1-2)[GlcNAc(b1-6)]Man(a1-6)[GlcNAc(b1-2)Man(a1-3)]Man(b1-4)GlcNAc(b1-4)[Fuc(a1-6)]GlcNAc
Procedure, shortened: as §1

[8] = target: GlcNAc(b1-3)Gal
Procedure, shortened: as §1

[9] = target: GlcNAc(b1-6)GalNAc
Procedure, shortened: as §1

[10] = target: Kdn(a2-3)Gal(b1-4)[Fuc(a1-3)]GlcNAc
Procedure, shortened: as §1

[11] = target: Kdn(a2-6)Gal(b1-4)GlcNAc
Procedure, shortened: as §1

[12] = target: Man(a1-2)Man(a1-3)[Man(a1-6)]Man(a1-6)[Man(a1-2)Man(a1-3)]Man(b1-4)GlcNAc(b1-4)GlcNAc
Procedure, shortened: as §1

[13] = target: Neu5Ac(a2-3)Gal(b1-3)GlcNAc(b1-2)Man
Procedure, shortened: as §1

[14] = target: Neu5Ac(a2-3)Gal(b1-3)GlcNAc(b1-3)GalNAc
Procedure, shortened: as §1

[15] = target: Neu5Ac(a2-3)Gal(b1-3)GlcNAc6S
Procedure, shortened: as §1

[16] = target: Neu5Ac(a2-3)Gal(b1-3)[Fuc(a1-4)]GlcNAc
Procedure, shortened: as §1

[17] = target: Neu5Ac(a2-3)Gal(b1-3)[Neu5Ac(a2-6)]GlcNAc(b1-3)[Fuc(a1-3)[Gal(b1-4)]GlcNAc(b1-6)]Gal(b1-4)Glc
Procedure, shortened: as §1

[18] = target: Neu5Ac(a2-3)Gal(b1-4)GlcNAc(b1-2)[Neu5Ac(a2-3)Gal(b1-4)GlcNAc(b1-4)]Man(a1-3)[GlcNAc(b1-4)][Neu5Ac(a2-3)Gal(b1-4)GlcNAc(b1-2)[Neu5Ac(a2-3)Gal(b1-4)GlcNAc(b1-6)]Man(a1-6)]Man(b1-4)GlcNAc(b1-4)GlcNAc
Procedure, shortened: as §1

[19] = target: Neu5Ac(a2-3)Gal(b1-4)GlcNAc(b1-3)Gal(b1-4)GlcNAc(b1-3)[Neu5Ac(a2-3)Gal(b1-4)GlcNAc(b1-3)Gal(b1-4)GlcNAc(b1-6)]GalNAc
Procedure, shortened: as §1

[20] = target: Neu5Ac(a2-3)Gal(b1-4)[Fuc(a1-3)]GlcNAc(b1-6)[Gal(b1-3)]GalNAc
Procedure, shortened: as §1

[21] = target: Neu5Ac(a2-3)Gal6S(b1-4)[Fuc(a1-3)]GlcNAc
Procedure, shortened: as §1

[22] = target: Neu5Ac(a2-6)Gal(b1-4)GlcNAc(b1-2)Man(a1-3)[Neu5Ac(a2-6)Gal(b1-4)GlcNAc(b1-2)Man(a1-6)]Man(b1-4)GlcNAc(b1-4)GlcNAc
Procedure, shortened: as §1

[23] = target: Neu5Ac(a2-6)Gal(b1-4)GlcNAc(b1-2)Man(a1-6)Man(b1-4)GlcNAc(b1-4)GlcNAc
Procedure, shortened: as §1

[24] = target: Neu5Ac(a2-6)Gal(b1-4)GlcNAc(b1-2)Man(a1-6)[Man(a1-3)]Man(b1-4)GlcNAc(b1-4)GlcNAc
Procedure, shortened: as §1

[25] = target: Neu5Ac(a2-6)Gal(b1-4)GlcNAc(b1-3)Gal(b1-4)GlcNAc(b1-3)Gal(b1-4)GlcNAc(b1-2)Man(a1-3)[Neu5Ac(a2-6)Gal(b1-4)GlcNAc(b1-3)Gal(b1-4)GlcNAc(b1-3)Gal(b1-4)GlcNAc(b1-2)Man(a1-6)]GalNAc
Procedure, shortened: as §1

[26] = target: Neu5Ac(a2-6)Gal(b1-4)GlcNAc(b1-6)GalNAc
Procedure, shortened: as §1

[27] = target: Neu5Ac(a2-6)GlcNAc(b1-4)GlcNAc(b1-4)GlcNAc
Procedure, shortened: as §1

[28] = target: Neu5Ac(a2-8)Neu5Ac
Procedure, shortened: as §1

[29] = target: Neu5Ac(a2-8)Neu5Ac(a2-8)Neu5Ac(a2-3)[GalNAc(b1-4)]Gal(b1-4)Glc
Procedure, shortened: as §1

B1: Pbx2CASH domain (Cryptococcus neoformans) (protein)
chain: GIPGPNRLYRLSGPIIFTAADQEIATYGYPTGSERAVLRVEGRNTATAIQGDCRRCARVSVKNLVVDGNRKKLGRMRDFQLATGLVVLGGNEGQSIQNSWIKNPRGFTAIHIREGDKLQCSGARVEKNEIGPVGEEYDPEKDGDDPEMSPLGRPLADGVSIACRDSFIRDNTFRDNTDAAIVVYCSPGTLIHA
In the case of B1, the “glycan array binding signal (z-score)” value [1] is reported as -0.704, the “glycan array binding signal (z-score)” value [2] is reported as 0.057 and the “glycan array binding signal (z-score)” value [3] is reported as 1.44. For the same binder, the “glycan array binding signal (z-score)” value [4] was 3.18, the “glycan array binding signal (z-score)” value [5] was -0.15 and the “glycan array binding signal (z-score)” value [6] was 2.57. The “glycan array binding signal (z-score)” value [7] was -0.071, the “glycan array binding signal (z-score)” value [8] was -0.697 and the “glycan array binding signal (z-score)” value [9] was -0.438. The “glycan array binding signal (z-score)” value [10] was 0.079, the “glycan array binding signal (z-score)” value [11] was -0.478 and the “glycan array binding signal (z-score)” value [12] was -0.457. The “glycan array binding signal (z-score)” value [13] was 3.35, the “glycan array binding signal (z-score)” value [14] was 0.011 and the “glycan array binding signal (z-score)” value [15] was -0.247. For the same binder, the “glycan array binding signal (z-score)” value [16] was -0.813, the “glycan array binding signal (z-score)” value [17] was -0.803 and the “glycan array binding signal (z-score)” value [18] was 0.012. The “glycan array binding signal (z-score)” value [19] was 0.079, the “glycan array binding signal (z-score)” value [20] was 0.909 and the “glycan array binding signal (z-score)” value [21] was -0.748. For the same binder, the “glycan array binding signal (z-score)” value [22] was -0.301, the “glycan array binding signal (z-score)” value [23] was 1.6 and the “glycan array binding signal (z-score)” value [24] was 2.48. The “glycan array binding signal (z-score)” value [25] was 4.62, the “glycan array binding signal (z-score)” value [26] was 1.05 and the “glycan array binding signal (z-score)” value [27] was -0.208. The “glycan array binding signal (z-score)” value [28] was -0.046 and the “glycan array binding signal (z-score)” value [29] was 3.58.
